Screening results from PubChem.
LmPK inhibitor = qHTS Assay for Inhibitors of Leishmania Mexicana Pyruvate Kinase (LmPK); Q27686; purified LmPK, Kinase-Glo ATP luminescence, 1 h; Potency, µM (series often up to 57.5 µM), without a hit: at the highest dose activity change, negative = inhibition, hits mostly inhibitors; actives 0.37% (n = 290,000); AID 1721, 2009; note: potency is the fitted concentration of half-maximal effect; % is set by controls: 0 for no effect and ±100 for the full control effect
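Pyruvate kinase activity monitored as ATP production (luciferase luminescence). Conditions: 0.1 nM enzyme, 0.5 mM PEP, 0.1 mM ADP, 1 h, RT; normalized against uninhibited and no-enzyme wells.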
Sm TGR block = qHTS Assay for the Inhibitors of Schistosoma Mansoni Peroxiredoxins; purified TGR, DTNB reduction, TNB absorbance 405 nm; actives 3% (n = 360,000); Schistosoma mansoni thioredoxin glutathione reductase (TGR), Q962Y6; Potency, µM (series often up to 114 µM), for the others: at the highest dose activity change, negative = inhibition, usual class: inhibitors; AID 485364, 2010; note: potency is the fitted concentration of half-maximal effect; % is set by controls: 0 for no effect and ±100 for the full control effect; nearly all actives have a fitted effect of over 60% in size
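First, TGR (20 nM dispensed) and NADPH were mixed with compound. Second, a 15 min room-temperature incubation followed. Third, further NADPH and then DTNB were added to start the reaction. Finally, TNB absorbance was monitored kinetically.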
Shiga inhibitor = A qHTS for Small Molecule Inhibitors of Shiga Toxin. Vero cells, Shiga toxin protein synthesis inhibition reporter. actives 9.2% (n = 290,000). inhibition, % at 38.7 µM; in the data active = inhibition mostly above about 28%, no sharp cut-off; inactive = mostly below about 43%; note: 0% is about no effect
Tb PYK inh = qHTS of Trypanosoma Brucei Inhibitors. actives 0.12% (n = 410,000). TbPYK enzyme, Kinase-Glo Plus ATP luminescence, 45 min. Potency, µM (highest dose often 76.8 µM), for the others: at the top dose activity, negative = inhibition, most hits filed as inhibitors. pyruvate kinase (Trypanosoma brucei), Q57TT1. AID 624173, 2012; note: potency is the fitted concentration of half-maximal effect; % is set by controls: 0 for no effect and ±100 for the full control effect; nearly all actives have a fitted effect of over 50% in size
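Activity of T. brucei pyruvate kinase was followed by Kinase-Glo Plus luminescence after the enzyme reacted 45 min at room temperature with 130 uM ADP (final) and substrate. Test compounds were added before ADP at multiple concentrations.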
Cycloheximide cs = Cycloheximide Counterscreen for Small Molecule Inhibitors of Shiga Toxin; cell reporter, cycloheximide protein synthesis inhibition counterscreen; max response, %; actives 12% (n = 300,000); in the data active = max response mostly above about 13%, no sharp cut-off; inactive = mostly below about 14%; note: read at 38.3 µM for the half of the compounds with a filed dose; 0% is about no effect
FBPA Giardia inh = qHTS Assay for Inhibitors of Fructose-1,6-bisphosphate Aldolase from Giardia Lamblia. purified Giardia FBPA. Potency, µM (doses to about 59.6 µM), without a hit: at the top dose activity, negative = inhibition, usual class: inhibitors. actives 0.71% (n = 290,000). AID 2451, 2010; note: potency is the fitted concentration of half-maximal effect; % is set by controls: 0 for no effect and ±100 for the full control effect; nearly all actives have a fitted effect of over 55% in size
Target sequence (A8B2U2 whole entry, looked up): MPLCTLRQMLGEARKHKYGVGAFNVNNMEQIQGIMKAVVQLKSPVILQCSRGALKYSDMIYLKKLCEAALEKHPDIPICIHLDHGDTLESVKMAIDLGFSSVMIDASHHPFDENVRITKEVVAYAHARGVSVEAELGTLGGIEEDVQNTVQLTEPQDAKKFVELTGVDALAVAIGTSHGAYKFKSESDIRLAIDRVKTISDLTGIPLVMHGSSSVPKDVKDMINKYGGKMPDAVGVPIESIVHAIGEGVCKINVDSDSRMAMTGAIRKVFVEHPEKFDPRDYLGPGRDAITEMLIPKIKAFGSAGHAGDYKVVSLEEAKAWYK
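40 nM FBPA preincubated 10 min at RT with compound (up to 57.5 uM final), then substrate plus GAPDH/TPI/NAD/arsenate coupling and diaphorase/resazurin added. Fluorescence read after 20 min at RT, 525/598 nm.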
Active calls of the source: *; ? = inconclusive; . = no result given; [ ] = dose if it differs, or a comment. The sample as a whole holds a higher share of hits than the screen did. Unless noted, calls come from the whole dose curve; as a rule, active = well fitted curve in the direction sought with a large enough effect; inconclusive = small, poorly fitted or top-dose-only effect, or another doubt; inactive = no such curve, though single readings can be large; an effect the other way counts as inactive or inconclusive.

SMILES	LmPK inhibitor	Sm TGR block	Shiga inhibitor	Tb PYK inh	Cycloheximide cs	FBPA Giardia inh
CN(CCOc1ccccc1Cl)Cc1ccccc1	-3%	-2%	.	30%	13*	?
Oc1ccc(CNc2cccc(F)c2F)c2cccnc12	.	0.11µM*	.	.	.	.
CCN(CC)CCCOc1ccc(C)cc1Br	2%	6%	9	13%	6	-18%
CCC(C)NC(=O)c1cn(-c2cccc(C)n2)cn1 (centres undefined)	1%	-28%	53*	3%	20*	-4%
Cc1cccc(C(=O)NCCc2nc3ccccc3n2CCC(C)C)c1	.	3%	.	4%	.	.
O=C1OC(Cc2ccccn2)C(O)=C1C1=NCCCCN1 (centres undefined)	-5%	-2%	116*	-2%	39*	0%[12.9 µM]
COCCC1CCCCN1C(=O)c1cccc(OC2CCN(S(C)(=O)=O)CC2)c1 (centres undefined)	-3%	1%	-9	3%	-2	.
Cc1ccc(NC(=O)c2cc(C)on2)cc1	-14%	0%	62	0%	56*	1%
O=C(c1sc2cc(F)ccc2c1Cl)N1CCN(c2cccc(Cl)c2)CC1	7%	-5%	18	-1%	-1	0%
O=C(Nc1cccc(C(F)(F)F)c1)c1ccco1	1%	9%	12	3%	11*	-5%
Cc1nc2cc(Cl)c(Cl)cc2n1-c1ccccn1	.	-8%	.	2%	.	.
O=[N+]([O-])c1ccc(N=Nc2c(O)[nH]c3ccc(F)cc23)cc1	-8%	2%	56*	-21%	44*	12%
COc1ccc(OC)c(CNc2ccc3c(c2)nc(C)n3C)c1	-2%	9%	32	-2%	9.4*	-8%
COc1ccc(C(=O)/C(Br)=C/C(=O)O)cc1	.	.	.	1%	.	.
Cc1ccn2cc(-c3cccc(NS(C)(=O)=O)c3)nc2c1	-19%	1%	59*	-7%	60*	-17%
CCC(Oc1ccccc1)C(=O)Nc1ccc(-c2nnc(-c3ccco3)o2)cc1 (centres undefined)	0%	-22%	89*	4%	36*	1%
CCCCN(C)Cc1c(C)[nH]c2ccc(C)cc2c1=O	3%	-5%	-2	.	-3	11%
O=C(CSc1nnc(CNc2ccc(Cl)cc2)n1Cc1ccccc1)NCc1ccco1	4%	-9%	19	-7%	14*	3%
O=C(NC(=S)Nc1ccc(Cl)cc1)c1ccccc1	4%	?	72*	0%	89*	-21%
Cc1cccc(NCc2nc(-c3ccccc3)no2)c1	3%	19%	41	-5%	36*	0%
O=C(NC1CC(=O)N(c2ccccc2)C1)c1ccc(S(=O)(=O)N2CCCC2)cc1 (centres undefined)	.	5%	.	-7%	.	.
CCN(CC)c1ccc(/C=N/O)cc1	4%	1%	41	0%	17*	-6%
COCC(C)n1c(C)cc(C(=O)COC(=O)c2ccc3c(c2)NC(=O)CS3)c1C (centres undefined)	3%	-1%	27	-8%	15	-9%
CCOC(=O)[C@]12CCCC=C1N(Cc1ccco1)C(=O)[C@H](CC(=O)N1CCCC1)C2	.	.	.	3%	.	.
COc1cc2[nH]c(=O)n(CCCC(=O)N(C)Cc3ccccc3)c(=O)c2cc1OC	.	-1%	.	-2%	.	.
SMILES	LmPK inhibitor	Sm TGR block	Shiga inhibitor	Tb PYK inh	Cycloheximide cs	FBPA Giardia inh
Nc1ccccc1SCC(=O)N1CCc2ccccc21	3%	22%	67	-9%	41*	-4%
Cc1cccc(-c2nc(C#N)c(N3CCCCC3)o2)c1	-2%	-4%	37*	7%	27*	-3%
CC1CN(c2sc(S(C)(=O)=O)nc2S(=O)(=O)c2ccc(Cl)cc2)CC(C)O1 (centres undefined)	0%	14µM*	-6	5%	-6	.
Cc1onc(-c2c(F)cccc2Cl)c1C(=O)N1CCCc2ccccc21	5%	-32%	-9	7.1µM*	-1	-8%
CN1/C(=C\C(=O)c2ccco2)C(C)(C)c2ccccc21	-1%	45µM*	13	1%	-2	-23%
CCC(=Nc1ccc(N)cc1)C1=C(O)C(C(=O)OC)C(C)(C)CC1=O (centres undefined)	-11%	?	27	6%	-4	1.1µM*
Cc1ccc(-c2nc(CNC(=O)c3ccco3)cs2)cc1	-11%	?	85*	4%	39	.
COc1ccc(CCN(C)CCCN2CCc3cc(OC)c(OC)cc3CC2=O)cc1OC	.	.	-5	-5%	4	1%
CC(=O)O[C@@]12CO[C@@H]1C[C@H](O)[C@@]1(C)C(=O)[C@H](O)C3=C(C)[C@@H](OC(=O)C(O)[C@@H](NC(=O)OC(C)(C)C)c4ccccc4)C[C@@](O)([C@@H](OC(=O)c4ccccc4)[C@H]21)C3(C)C (some centres undefined)	.	.	.	4%	.	.
Cc1nnc(NC(=O)c2cc3ccccc3o2)s1	-3%	0%	67*	-4%	25*	.
C[N+]1(C)CCN(C[C@@](O)(c2ccccc2)C2CCCCC2)CC1	.	.	.	5%	.	.
O=C(Nc1ccccc1N1CCOCC1)c1ccc(S(=O)(=O)NCc2ccco2)cc1	-3%	?	56	-2%	-3	2%
CCOC(=O)C1(CCc2ccccc2)CCN(C(=O)CCn2cncn2)CC1	-1%	-12%	63*	0%	32*	4%
COc1cccc(OCc2cc(C(=O)N3CCC(C(O)C(C)C)CC3)no2)c1 (centres undefined)	-2%	-9%	6	-4%	23	.
Cc1[nH]n(-c2ccccc2)c(=O)c1C(c1ccccc1[N+](=O)[O-])C(C#N)C#N (centres undefined)	-10%	8.9µM*	-5	-5%	-1	-21%
CCS(=O)(=O)c1ccc2oc(Nc3ccc(OC)cc3)nc2c1	9%	6%	38	-5%	22	-6%
Nc1ccc2c(c1)C(=O)N(CC1CCCO1)C2=O (centres undefined)	2%	-6%	35	-11%	15	5%
CC(C)(C)c1ccc(C(=O)Nc2cc(-c3ccccc3)nn2-c2ccccc2)cc1	.	0%	.	-1%	.	.
Cc1cc(N2CCCC2)ccc1C=C(C#N)C#N	2%	-35%	-6	-3%	8	7%
Cc1cccc2cc3c(nc12)SC(=NCC1CCCO1)N(Cc1ccco1)C3 (centres undefined)	-1%	?	41	?	20*	0%
CCN(CC)CCC(=O)c1ccc(F)cc1	-7%	0%	16	-9%	-4	-3%
Cc1ccc(CNc2ncnc3c2c(-c2ccccc2)cn3-c2ccccc2)cc1	.	13%	.	2%	.	.
O=C(NCc1nc2ccccc2[nH]1)C1=C[C@H](c2ccccc2)C[C@H](OCc2ccc(CO)cc2)O1	1%	-14%	29	4%	15*	-30%
COc1ccc(Nc2ccc(Nc3ccc(OC)cc3)nn2)cc1	0%	-7%	-2	-1%	1	4%
